This is a sample that favours compounds with a hit; in the whole collection about 4.9% have one here.
Platelet DG rel = modulates dense granule release in human platelets. 0.22% of 300,000 active. human platelet-rich plasma, SFLLRN dense granule ATP release, luminescence. AID 1663. inhibition, %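 (compounds screened at 7.5 µM in platelet-rich plasma)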;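 active = mean replicate score, as percent of positive control, at or above 50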
HSF1 inhib = HSF1 inhibition. NIH3T3-HGL HSE-luciferase, MG132-induced, luminescence 8 h; stronger effect = lower value. activity change, negative = inhibition, % at 7.5 µM (by protocol). 0.77% of 300,000 active;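 active = more than half of replicate wells show activity change below -50%, luminescence cut by over half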;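 also: luciferase reports HSF-1 transcriptional activity via heat shock element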
MPTP block = permeability transition pore inhibition | isolated mouse mitochondria, Ca2+ swelling absorbance, 30 min | inhibition, % at 10 µM | 1.4% of 360,000 active | AID 602449;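 active = inhibition of 50% or more, scaled per plate between neutral and stimulator controls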
HSP90 inh = inhibitors of HSP90 luciferase refolding in rabbit reticulocyte lysate | luciferase refolding luminescence, 3 h | inhibition, % at 5.6 µM | 0.91% of 290,000 active;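 active = inhibition above the screen-wide mean plus 3 SD, computed separately per campaign, cut at about 16% in these data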;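 also: inhibitors lower the luminescence because luciferase stays unfolded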
dFosB act = mouse delta FosB homodimer activation. P13346. purified delta FosB, TAMRA-CDK5 oligo fluorescence polarization; percent of positive-control signal above neutral wells. activation, % at 25 µM. 0.99% of 340,000 active. AID 493131;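 active = mean activation above about 17%, with every replicate also reaching it, limit read from the data, passing the limit was not always enough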
Target sequence (P13346 whole entry, looked up): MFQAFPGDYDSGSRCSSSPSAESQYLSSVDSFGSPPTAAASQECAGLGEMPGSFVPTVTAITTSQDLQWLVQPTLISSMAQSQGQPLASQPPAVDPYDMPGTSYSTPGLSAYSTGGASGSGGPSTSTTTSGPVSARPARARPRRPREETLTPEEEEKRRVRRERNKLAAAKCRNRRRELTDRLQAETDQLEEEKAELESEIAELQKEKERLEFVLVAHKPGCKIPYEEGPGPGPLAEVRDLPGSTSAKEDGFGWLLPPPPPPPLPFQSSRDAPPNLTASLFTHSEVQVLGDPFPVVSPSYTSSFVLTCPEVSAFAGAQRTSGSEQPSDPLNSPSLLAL
HSF1 activator = increases HSF-1 driven luciferase reporter signal; activation, % at 9 µM; AID 504408; 1.7% of 300,000 active; NIH3T3-HGL HSF-1 luciferase reporter, MG132, 8 h; 100% = twice DMSO control signal;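 active = mean replicate activation of at least 50% with a set share of replicates each reaching 50%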
Of the large screens only hits and unclear results are named; the others gave an inactive call.

COc1cc2ccccc2cc1C(=O)Nc1ccccc1Cl	HSF1 activator 93
Cc1ccc(C2(c3noc(CN(C)CC4CCCCO4)n3)CCCC2)cc1 (stereo not given)	none (no result: HSF1 inhib, HSF1 activator)
COc1cccc(CNCCNC(=O)c2nonc2N)c1	none
O=S(=O)(c1cccs1)N1CCC(Cc2ccccc2)CC1	none
Oc1ccccc1Nc1nc(NCC2CCCO2)c2ccccc2n1 (stereo not given)	dFosB act 25
O=C(CCCOc1ccccc1)Nc1cccnc1	none
CCOC(=O)c1c(NC(=S)N2CCCCC2)sc2c1CCN(C(=O)OCC)C2	HSF1 activator 121 (no result: dFosB act)
CN(Cc1ccccc1)CC1C2CCC(C2)C1O (stereo not given)	none (no result: Platelet DG rel, HSF1 inhib, HSP90 inh, HSF1 activator)
Nc1ccc(S(=O)(=O)N2CCC(Cc3ccccc3)CC2)cc1	HSF1 inhib -55
Cc1ccc(C)c(S(=O)(=O)N2CCN(CC(=O)Nc3cc(C)on3)CC2)c1	HSF1 activator 71
CN(c1ccccc1)S(=O)(=O)c1ccc(Cl)c(C(=O)Nc2ccc(N3CCOCC3)cc2)c1	none
CC[C@@H](C)[C@H](NC(=O)Cc1c(C)c2cc3c(C)coc3c(C)c2oc1=O)C(=O)O	none
O=C(CSc1ccc(-c2ccco2)nn1)Nc1ccc(F)cc1F	none
Cc1ccc(OCc2ccc(C(=O)N3CCCC3)o2)cc1C	HSF1 activator 61
C=CCNC(=S)Nc1sc2c(c1C(=O)OCC)CCN(C(=O)OCC)C2	HSF1 activator 61
COCCCn1c(-c2ccc(OC)cc2)nc2c1c(=O)[nH]c(=O)n2Cc1ccccc1	none
COc1cc(OC)cc(C2=Cc3ccc(OC)cc3C(CC(C)=O)N2c2ccc(C#CCCO)cc2)c1 (stereo not given)	none (no result: Platelet DG rel, HSF1 inhib, HSP90 inh, dFosB act, HSF1 activator)
Cc1cc(C)cc(NC(=O)CC2Oc3ccc(C)cc3NC2=O)c1 (stereo not given)	dFosB act 32
CCN(CC)c1ncnc2ccc(Br)cc12	HSF1 inhib -53
O=C1CCCCc2sc(Br)c([N+](=O)[O-])c2N1	HSF1 activator 132
O=C(CN1C(=O)c2ccccc2S1(=O)=O)Nc1ccccc1	HSF1 inhib -65
Oc1ccc(/C=N/Nc2cccc3cccnc23)c(O)c1	HSF1 activator 85
O=C(NCc1ccccc1)c1ccc(CN2CCC(Cc3ccccc3)CC2)cc1	none
C/C(=N\N=c1/sc2ccccc2n1C)c1ccc(N2CCOCC2)cc1	HSF1 activator 66.0
O=C(COC(=O)/C=C/c1ccc([N+](=O)[O-])cc1)Nc1ccc2[nH]c(=O)[nH]c2c1	dFosB act 31.2 (no result: Platelet DG rel, HSF1 inhib, HSP90 inh, HSF1 activator)
O=C(Nc1nc(-c2ccccn2)cs1)c1cc2ccccc2o1	none
Cc1ccc(NC(=S)N(Cc2ccc(Cl)cc2)Cc2ccc(C(=O)O)cc2)cc1Cl	HSF1 activator 74
O=C(N/N=C/c1ccccc1[N+](=O)[O-])c1cccs1	HSF1 activator 61
Cc1[nH]n(-c2ccccc2)c(=S)c1C=Nc1cccc([N+](=O)[O-])c1	HSF1 inhib -60
O=C(c1ccc(Cl)cc1)C1CCCN(Cc2ccc(Oc3ncccn3)cc2)C1 (stereo not given)	Platelet DG rel 52.1
c1cc2c3c(cccc3c1)NC1(CCCCC1)N2	dFosB act 40.3
CCOC(=O)C1CCN(C(=O)Nc2cccc(Cl)c2)CC1	none
Cc1ccc(S(=O)(=O)Nc2cc(=O)[nH]c(SCC(=O)Nc3ccccc3Cl)n2)cc1	none (no result: Platelet DG rel, HSF1 inhib, HSF1 activator)
O=C(Nc1nc2ccccc2[nH]1)c1cccc(Cl)c1	none
O=C(O)c1cccc(N/N=C/c2sc(N3CCOCC3)nc2-c2ccccc2)c1	none
CCC(c1nnnn1CCc1ccccc1)N(Cc1ccco1)Cc1cc2cc(C)cc(C)c2[nH]c1=O (stereo not given)	HSF1 activator 58.0
O=C(NC1CCCC1)c1nc(-c2ccco2)oc1-c1ccccc1	none (no result: Platelet DG rel, HSF1 inhib, HSP90 inh, dFosB act, HSF1 activator)
COc1ccc(-c2nn(-c3ccccc3)cc2/C=N/Nc2ccc(Cl)c(C(=O)O)c2)cc1OC	HSP90 inh 17
CCOc1ccc2nc(C)cc(Nc3ccc(N4CCOCC4)cc3)c2c1	none (no result: MPTP block, dFosB act)
Cc1ccc(-c2ccc(OC(=O)c3ccc(=O)[nH]c3)c(C)c2)cc1	none
Nc1nc(NCCO)nc(NC2CCCCC2)c1[N+](=O)[O-]	HSF1 inhib -69
CCC1CSC(Nc2ccc(C(=O)/C=C/c3cccc(C)c3)cc2)=N1 (stereo not given)	HSF1 activator 75
O=C(Nc1ccc2ccccc2c1)c1ccc(Br)o1	HSF1 activator 65
CC(=O)NCCc1ccc(C(=O)COC(=O)c2cccs2)cc1	none (no result: Platelet DG rel, HSF1 inhib, HSP90 inh, dFosB act, HSF1 activator)
CC1CC(=O)N(CC(=O)NCc2ccco2)c2ccccc2S1 (stereo not given)	HSF1 activator 61
O=C(c1cc(-c2ccccc2)n[nH]1)N1CCc2c([nH]c3ccccc23)C1c1ccccn1 (stereo not given)	none
CCOC(=O)c1sc(NC(=O)CSc2nncn2C)nc1C	none
O=C(COc1ccc(Br)cc1)Nc1ccc(-c2nnc(-c3ccco3)o2)cc1	HSF1 activator 51
Cc1nn(-c2cccc(C(F)(F)F)c2)c(Cl)c1/C=N/Nc1cccc(C(=O)O)c1	HSF1 inhib -73
COc1cccc(C(=O)NCCN2CCC(n3c(=O)[nH]c4ccccc43)CC2)c1	none (no result: Platelet DG rel, HSF1 inhib, HSP90 inh, dFosB act, HSF1 activator)
CC(C)(C)NC(=O)C(c1ccncc1)N(Cc1ccco1)C(=O)c1ccc(-c2ccccc2)[nH]1 (stereo not given)	HSF1 activator 138
CCCC12CN3CC(C)(CN(C1)C3c1cccs1)C2=O (stereo not given)	HSF1 activator 61.9 (no result: dFosB act)
CCc1nnc(NC(=O)CCC(=O)N2CCC(Cc3ccccc3)CC2)s1	none
C/C(=N/NC(=O)c1ccc2c(c1)OCO2)c1cccc([N+](=O)[O-])c1	none
N#CCC(=O)Nc1ccc(C(=O)OCC(=O)N2CCN(C(=O)c3ccco3)CC2)cc1	none (no result: Platelet DG rel, HSF1 inhib, HSP90 inh, HSF1 activator)
O=C(Nc1ccc(Cl)cc1)c1cccs1	none
CCCCCNc1nc(-c2ccccc2)cs1	HSF1 activator 55 (no result: MPTP block, dFosB act)
O=[N+]([O-])c1nccn1CC(O)CO (stereo not given)	none (no result: Platelet DG rel, HSF1 inhib, HSP90 inh, dFosB act, HSF1 activator)
O=C(c1ccccc1)c1ccc2cc(O)ccc2c1	Platelet DG rel 71
CC(=O)Cn1cnc2c(cnn2-c2ccc(C)c(C)c2)c1=O	HSF1 activator 59.0
Fc1ccc(C2c3[nH]c4ccccc4c3CCN2Cc2ccoc2)cc1 (stereo not given)	none
CCc1ccccc1NC(=O)COc1ccc2c(c1)OCO2	none
CCCc1c(-c2ccc(Cl)cc2)ncn1CCc1ccccc1OC	none (no result: Platelet DG rel, HSF1 inhib, HSP90 inh, dFosB act, HSF1 activator)

High-throughput results from PubChem.
